The text below walks through data of PubChem BioAssay.

The subject of experiment [1] is Human papillomavirus type 1a protein E7 (residues 44-93). Description: small molecules binding HPV E7 44-93 – biochemical, small-molecule microarray, residues 44-93, 635 nm fluorescence, primary screen (AID 1108).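 Also: E7 fragment applied at 1 µg/mL in TBST for 1 h at 4 C; score combines spot fluorescence with its signal to noise ratio.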 As to conditions: fluorescence 635 nm, higher = more signal.
Experiment [2] is described as follows: hepatitis C replication reporter changes, two-sided – Huh7 cells, luciferase reporter, HCV replication inhibitor project, primary screen (AID 1109).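 Also: huh7 hepatoma cells harbouring a luciferase neomycin HCV replicon reporter; luciferase luminescence as measure of HCV replicon replication; test concentration not given here.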 As to conditions: Huh7 HCV replicon luciferase reporter, 48 h; higher = more signal.
In experiment [3] the target is Left-right determination factor 2 (Homo sapiens) (UniProt O00292). Description: small molecules binding LEFTY2 protein – biochemical, small-molecule microarray, 635 nm fluorescence scan, primary screen (AID 1110). As to conditions: higher = more signal.
Left-right determination factor 2 (Homo sapiens), sequence (O00292 whole entry, looked up): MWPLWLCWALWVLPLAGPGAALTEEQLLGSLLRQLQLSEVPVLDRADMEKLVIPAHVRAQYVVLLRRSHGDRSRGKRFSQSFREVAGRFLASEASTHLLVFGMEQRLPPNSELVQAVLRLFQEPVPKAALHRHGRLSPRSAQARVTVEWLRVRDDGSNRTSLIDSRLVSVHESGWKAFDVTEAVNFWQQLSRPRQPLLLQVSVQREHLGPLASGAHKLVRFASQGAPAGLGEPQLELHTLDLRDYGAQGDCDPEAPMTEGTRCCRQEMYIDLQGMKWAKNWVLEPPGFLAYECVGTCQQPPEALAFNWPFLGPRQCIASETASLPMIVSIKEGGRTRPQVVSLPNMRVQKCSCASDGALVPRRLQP
Experiment [4] addresses Calmodulin-1 (Homo sapiens) (UniProt P0DP23). Description: small molecules binding calmodulin-1 with EGTA – biochemical, small-molecule microarray, Cy5-labelled CALM1, profiling panel (AID 1111).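 Also: labelled calmodulin applied in Tris saline Tween buffer holding calcium plus EGTA and DTT.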 As to conditions: Cy5-CALM1 binding fluorescence, higher = more signal.
The target is the same in experiment [5]. Description: small molecules binding Ca-loaded calmodulin-1 – biochemical, small-molecule microarray, Cy5-labelled CALM1, plus calcium, artefact control for SMM control-protein annotation, profiling panel (AID 1112).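 Also: score merges spot fluorescence with signal to noise from triplicate slides.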 As to conditions: Cy5-CALM1 binding fluorescence, higher = more signal.
Experiment [6] in a line: probe aWnt5a binding to arrayed compounds – biochemical, biotinylated probe, 635/667 nm fluorescence, primary screen (AID 1113).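 Also: score merges 667 nm fluorescence intensity with signal-to-noise per printed feature.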 As to conditions: small-molecule microarray, higher = more signal.
Experiment [7] in a line: probe aShh binding to arrayed compounds – biochemical, biotinylated probe, 635/667 nm fluorescence, primary screen (AID 1114).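 Also: probe is biotin-labelled aShh protein from a stem cell growth factor screen; measures binding of labelled protein to compounds printed on the slide; score merges feature fluorescence at 667 nm with signal-to-noise.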 As to conditions: small-molecule microarray, higher = more signal.
Experiment [8] can be described thus: probe aNog binding to arrayed compounds – biochemical, biotinylated probe, 635/667 nm fluorescence, primary screen (AID 1115).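 Also: probe is biotinylated aNog protein used at 0.15 µg/mL for 1 h at 4 C; z-score combines 667 nm fluorescence of each spot with its signal to noise.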 As to conditions: small-molecule microarray, higher = more signal.
For experiment [9], the target named is Torsin-1A-interacting protein 1 (Homo sapiens) (UniProt Q5JTV8). Put plainly: compound microarray binding of lysate hLAP1 – cell lysate, small-molecule microarray, COS7 lysate, 635/667 nm fluorescence, primary screen (AID 1116). As to conditions: 635 nm fluorescence, higher = more signal.
Torsin-1A-interacting protein 1 (Homo sapiens), sequence (Q5JTV8 whole entry, looked up): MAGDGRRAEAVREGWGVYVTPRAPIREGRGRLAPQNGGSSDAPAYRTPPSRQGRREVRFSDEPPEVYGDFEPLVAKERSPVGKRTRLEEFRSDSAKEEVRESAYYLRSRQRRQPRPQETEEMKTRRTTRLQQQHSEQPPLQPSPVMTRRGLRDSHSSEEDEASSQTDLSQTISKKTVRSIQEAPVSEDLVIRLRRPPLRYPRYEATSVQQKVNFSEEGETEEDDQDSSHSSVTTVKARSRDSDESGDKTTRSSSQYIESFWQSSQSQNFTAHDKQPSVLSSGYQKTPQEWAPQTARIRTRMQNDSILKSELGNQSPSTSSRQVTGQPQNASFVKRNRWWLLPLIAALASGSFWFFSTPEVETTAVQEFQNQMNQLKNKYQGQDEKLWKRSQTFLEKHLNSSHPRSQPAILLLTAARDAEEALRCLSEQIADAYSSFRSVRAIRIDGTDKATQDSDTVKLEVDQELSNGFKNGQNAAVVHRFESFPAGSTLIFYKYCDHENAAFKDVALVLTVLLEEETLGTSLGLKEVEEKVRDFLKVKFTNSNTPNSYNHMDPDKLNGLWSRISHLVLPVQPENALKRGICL
For experiment [10], the target named is Alpha-bungarotoxin (Bungarus multicinctus) (UniProt P60615). Description: compounds binding labelled alpha-BTX control protein – biochemical, small-molecule microarray, Alexa647 label, 635/667 nm fluorescence, artefact control for SMM control protein annotation, profiling panel (AID 1117). As to conditions: alpha-BTX-A647 binding fluorescence, higher = more signal.
Alpha-bungarotoxin (Bungarus multicinctus), sequence (P60615 whole entry, looked up): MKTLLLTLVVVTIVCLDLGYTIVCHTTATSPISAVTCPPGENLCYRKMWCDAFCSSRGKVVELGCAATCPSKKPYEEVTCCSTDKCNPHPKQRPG

Another experiment addresses Albumin (Bos taurus) (UniProt P02769). Put plainly: compounds binding labelled BSA control protein – biochemical, small-molecule microarray, Alexa647 label, 635/667 nm fluorescence, artefact control for SMM control protein annotation, profiling panel (AID 1118).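 Also: score merges 667 nm emission intensity and signal-to-noise per printed compound spot.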 As to conditions: BSA-A647 binding, fluorescence 635 nm, higher = more signal.
Experiment [11] is described as follows: probe aXIP binding to arrayed compounds – biochemical, NeuroSMM set, 635/667 nm fluorescence, primary screen (AID 1119).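 Also: probe is the protein aXip251-270 applied at 1 µg/mL to compound-printed slides; binding of probe to printed compounds measured as 667 nm fluorescence plus signal to noise.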 As to conditions: small-molecule microarray, higher = more signal, called active from +8 up or from −8 down.
The nature of experiment [12]: probe aNOTCH3 binding on compound microarray – biochemical, small-molecule microarray, 635/667 nm fluorescence, primary screen (AID 1120).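 Also: probe is a biotin-tagged antibody raised against NOTCH3 rather than NOTCH3 protein; score merges spot fluorescence near 667 nm with spot signal to noise.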 As to conditions: higher = more signal.
Experiment [13] in a line: probe aNOTCH2 binding on compound microarray – biochemical, small-molecule microarray, 635/667 nm fluorescence, primary screen (AID 1121).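 Also: score merges feature fluorescence read at 667 nm with its signal to noise.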 As to conditions: higher = more signal.
Experiment [14] deals with Carbonic anhydrase 2 (Homo sapiens) (UniProt P00918). Put plainly: compounds binding carbonic anhydrase 2 – biochemical, small-molecule microarray, Alexa647-labelled CAII, profiling panel (AID 1122). As to conditions: CAII-A647 binding fluorescence, higher = more signal.
The nature of experiment [15]: COS7 lysate on small-molecule microarray, probe aHis, 635 nm (AID 1123).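 Also: z-score combines 667nm fluorescence intensity with signal-to-noise per printed compound spot.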 As to conditions: COS7 cell lysate, fluorescence, higher = more signal.
A short description of experiment [16]: probe aLAP1 signal on lysate-treated microarray – cell lysate, small-molecule microarray, COS7 lysate, primary screen (AID 1124).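 Also: lysate comes from COS7 cells expressing LAP1 and is applied at 0.3 µg/mL; score merges spot fluorescence near 667 nm with signal-to-noise over triplicate slides.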 As to conditions: probe aLAP1, fluorescence, higher = more signal.
A further experiment relates to Sam68 (KHDRBS1). Description: compounds binding KHDRBS1 protein – biochemical, small-molecule microarray, 635 nm fluorescence, primary screen (AID 1125).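 Also: score merges 667 nm channel intensity with signal to noise over triplicate slides.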 As to conditions: higher = more signal.
The subject of experiment [17] is Chordin-like protein 2 (CHRDL2). Description: compounds binding chordin-like 2 – biochemical, small-molecule microarray, 635 nm fluorescence, primary screen (AID 1126).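 Also: printed compound slides probed with Chrdl2 protein at 4 µg/mL for 1 h at 4 C; score merges 667 nm emission intensity with signal to noise over three replicate slides.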 As to conditions: fluorescence 635 nm, higher = more signal.
The target in experiment [18] is Concanavalin-A (Canavalia ensiformis) (UniProt P02866). Description: compounds binding concanavalin A lectin – biochemical, small-molecule microarray, Alexa647 label, 635 nm, artefact control for SMM control protein annotation, primary screen (AID 1127).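 Also: z combines 667 nm emission intensity with signal-to-noise across three replicate slides.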 As to conditions: ConA-A647 binding fluorescence, higher = more signal.
Concanavalin-A (Canavalia ensiformis), sequence (P02866 whole entry, looked up): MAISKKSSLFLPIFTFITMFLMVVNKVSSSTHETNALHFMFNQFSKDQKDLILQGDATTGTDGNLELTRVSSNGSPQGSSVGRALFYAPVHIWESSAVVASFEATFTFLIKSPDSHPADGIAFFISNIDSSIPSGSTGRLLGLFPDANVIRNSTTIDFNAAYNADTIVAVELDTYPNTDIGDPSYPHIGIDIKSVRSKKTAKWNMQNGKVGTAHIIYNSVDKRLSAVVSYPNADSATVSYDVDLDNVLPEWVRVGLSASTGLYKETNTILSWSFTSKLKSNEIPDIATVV

Each structure is given as a SMILES string. Calls of active or inactive are those of the source.

Albumin (Bos taurus), sequence (P02769 whole entry, looked up): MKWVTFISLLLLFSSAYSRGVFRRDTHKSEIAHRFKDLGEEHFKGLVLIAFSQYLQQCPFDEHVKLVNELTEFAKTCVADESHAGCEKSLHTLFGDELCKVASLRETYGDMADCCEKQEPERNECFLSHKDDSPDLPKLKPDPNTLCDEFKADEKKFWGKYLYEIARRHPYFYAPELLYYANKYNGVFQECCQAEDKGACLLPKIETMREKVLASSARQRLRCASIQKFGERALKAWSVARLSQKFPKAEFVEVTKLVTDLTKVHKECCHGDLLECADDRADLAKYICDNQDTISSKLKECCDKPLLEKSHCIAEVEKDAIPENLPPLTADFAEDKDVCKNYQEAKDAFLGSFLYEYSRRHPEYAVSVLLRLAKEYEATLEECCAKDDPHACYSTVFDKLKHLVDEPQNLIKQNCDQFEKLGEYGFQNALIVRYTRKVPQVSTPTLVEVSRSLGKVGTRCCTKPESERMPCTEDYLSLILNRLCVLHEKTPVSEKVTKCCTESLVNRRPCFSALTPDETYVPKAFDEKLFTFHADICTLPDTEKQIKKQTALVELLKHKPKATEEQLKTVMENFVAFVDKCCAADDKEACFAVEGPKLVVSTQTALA

In the case of `CCOc1cc(C(O)C2C=CC3C(=O)N(C4CCCCC4)C(=O)C3N2Nc2ccc(OC)cc2)ccc1O` (stereo not given), the composite z-score in experiment [1] is 1.41; in experiment [3], 0.208; in [4], 1.13; in [5] it was 0.505; in experiment [6], 0.0182; in experiment [7], 0.06. In addition, the composite z-score in experiment [8] came out at 0.796; in [9] it was 0.327; in [10], 1.64; with Albumin (Bos taurus), 0.786; in [12], 0.208; in experiment [13], 0.0791. The composite z-score was 0.441 in [14]; 2.61 in experiment [15]; 0.717 in experiment [16]; 1.28 with Sam68 (KHDRBS1); -0.0164 in experiment [17]; 1.12 in experiment [18]. The molecule further showed a z-score in experiment [2] of -0.352. Besides, the composite Z-score in experiment [11] is 0.764 (inactive).

Take `CN(C)CCCCNC(=O)[C@H]1C[C@H]2C(=O)N[C@@H](CCCCN(C)C)C(=O)N2[C@H]1c1cccc(OCCO)c1`: the composite z-score in experiment [1] is 1.41; in experiment [3] it was 1.17; in experiment [4] it was 0.477; in experiment [5] it was -0.167; in experiment [6], -0.036; in experiment [7], -0.203. Further, the composite z-score was 0.0721 in experiment [8]; 0.752 in [9]; 0.701 in [10]; 0.418 with Albumin (Bos taurus); 0.0691 in experiment [12]; -0.237 in [13]. In addition, the composite z-score came out at 0.18 in experiment [14]; 2.21 in [15]; 0.518 in [16]; 1.31 in the experiment on Sam68 (KHDRBS1); 1.39 in experiment [17]; 1.14 in experiment [18]. In experiment [2], the z-score turned out to be 0.057. In experiment [11], the composite Z-score was -1 (inactive).

Consider `C=C(C(=O)CC[C@H](OC(=O)c1cccnc1)c1ccc(CO)o1)C(C)C`, for which the composite z-score in [1] is 0.362; in experiment [3], 0.584; in experiment [4] it was 0.627; in [5], -0.316; in experiment [6], 0.0973; in experiment [7] it was 0.39. Besides, the composite z-score is 0.013 in experiment [8]; 1.18 in experiment [9]; 1.19 in experiment [10]; 0.0812 with Albumin (Bos taurus); 0.0596 in experiment [12]; -0.0633 in [13]. Also, the composite z-score stood at 0.655 in experiment [14]; 0.403 in experiment [15]; 0.309 in experiment [16]; 0.839 with Sam68 (KHDRBS1); 0.302 in experiment [17]; 0.645 in [18]. In addition, the z-score in experiment [2] was -1.43. Also, the composite Z-score in [11] is 0.674 (inactive).

Turning to `O=c1cccc(-c2cccc(Cl)c2)o1`, the composite z-score in experiment [1] was 0.0546; in [3], 0.128; in [4] it was -0.137; in [5], -0.137; in [6], -0.228; in [7], -0.338. For the same molecule, the composite z-score in experiment [8] was -0.229; in experiment [9] it was 0.432; in experiment [10], 0.0698; in the experiment with Albumin (Bos taurus), 0.271; in [12], -0.0164; in experiment [13], -0.161. Besides, the composite z-score is -0.0655 in experiment [14]; 0.043 in experiment [15]; 0.275 in experiment [16]; 0.159 in the experiment with Sam68 (KHDRBS1); 0.0809 in experiment [17]; 0.164 in experiment [18]. Besides, the z-score in [2] was 0.268. Besides, the composite Z-score in experiment [11] was 1.25 (inactive).

Take `CCOC(=O)C1=CC[C@@H](c2cc(Cl)ccc2Cl)N(S(=O)(=O)c2ccc(C)cc2)[C@H]1c1ccc(OC)cc1`: the composite z-score in experiment [1] was -0.157; in experiment [3], -0.658; in experiment [4], 0.379; in experiment [5], 0.379; in [6], 0.374; in [7], 0.898. Further, the composite z-score is -0.412 in [8]; 0.417 in experiment [9]; -0.369 in [10]; 0.596 with Albumin (Bos taurus); 0.258 in [12]; 0.586 in experiment [13]. Besides, the composite z-score is 0.25 in experiment [14]; 0.515 in experiment [15]; 0.325 in experiment [16]; -0.0808 in the experiment on Sam68 (KHDRBS1); -0.362 in experiment [17]; -1.21 in experiment [18]. In experiment [2], the z-score is -2.23. In addition, the composite Z-score in [11] was 0.552 (inactive).
